A selection: hits, their analogues and other compounds. The true share with any hit is near 2.2%.
Vaccinia Venus: inhibitors of vaccinia virus (Venus reporter) | hit rate 0.46% among 330,000 | Vaccinia virus Venus reporter expression, fluorescence | Potency, µM (titrated, usually from 36.5 µM), inactives show at the top dose activity change, negative = inhibition, hits mostly inhibitors; calls by dose curve; tested in A549 cells; note: nearly all actives have a fitted effect of over 30% in size
FMDV inh: foot and mouth disease virus antiviral activity. Potency, µM (top dose mostly 57.9 µM), for inactives: at the top dose activity change, negative = inhibition, actives largely listed as inhibitors. hit rate 1.2% among 410,000. FMDV antiviral cell-based qHTS; calls by dose curve; tested in HEK293T cells; note: read-out not given here; nearly all actives have a fitted effect of over 45% in size
Vaccinia mCherry: inhibitors of vaccinia virus infection (mCherry reporter signal); Vaccinia virus mCherry reporter infection, fluorescence; Potency, µM (top dose mostly 36.5 µM), for inactives: at the highest dose activity change, negative = inhibition, actives largely listed as inhibitors; hit rate 0.63% among 310,000; calls by dose curve; tested in A549 cells; note: nearly all actives have a fitted effect of over 35% in size
Giardia FBPA inh-1: blocks Giardia fructose-bisphosphate aldolase activity; A8B2U2; Potency, µM (series often up to 59.6 µM), for the others: at the top dose activity, negative = inhibition, most hits filed as inhibitors; purified Giardia FBPA; hit rate 0.71% among 290,000; note: nearly all actives have a fitted effect of over 55% in size
Target sequence (A8B2U2 whole entry, looked up): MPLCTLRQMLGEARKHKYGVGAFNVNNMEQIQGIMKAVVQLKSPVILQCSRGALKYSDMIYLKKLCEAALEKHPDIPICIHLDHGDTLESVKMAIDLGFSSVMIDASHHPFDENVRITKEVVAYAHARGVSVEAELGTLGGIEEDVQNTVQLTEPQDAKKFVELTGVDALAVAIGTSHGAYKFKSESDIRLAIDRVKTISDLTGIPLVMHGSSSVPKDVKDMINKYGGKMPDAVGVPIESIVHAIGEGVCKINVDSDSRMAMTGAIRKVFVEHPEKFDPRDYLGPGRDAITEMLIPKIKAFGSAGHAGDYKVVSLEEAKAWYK
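40 nM FBPA preincubated 10 min at RT with compound (up to 57.5 uM final), then substrate plus GAPDH/TPI/NAD/arsenate coupling and diaphorase/resazurin added. Fluorescence read after 20 min at RT, 525/598 nm.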
Giardia growth: blocks growth of Giardia lamblia trophozoites; hit rate 5% among 1,500; shares compounds with Giardia FBPA inh-1; Potency, µM (doses to about 57.5 µM), for inactives: at the top dose activity change, negative = inhibition, hits mostly inhibitors; Giardia lamblia trophozoite growth inhibition;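 note: trophozoites exposed to compound for 48 h at 37 °C; nearly all actives have a fitted effect of over 70% in size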
Mammalian tox: mammalian cytotoxicity of Giardia aldolase inhibitor hits; shares compounds with Giardia FBPA inh-1; mammalian cell viability counter-screen, qHTS; Potency, µM (doses to about 57.5 µM), inactives show at the top dose viability change, negative = toxicity, usual class: inhibitors; hit rate 4% among 1,500; AID 2786;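 note: Chinese hamster ovary cells used as mammalian cytotoxicity surrogate; viability measured as cellular ATP by luminescence; compound exposure lasted 48 h before reading; nearly all actives have a fitted effect of over 60% in size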
Giardia FBPA inh-2: confirmation of Giardia fructose-bisphosphate aldolase inhibitors; shares compounds with Giardia FBPA inh-1; hit rate 5% among 1,500; Potency, µM (series often up to 57.5 µM), without a hit: at the highest dose activity change, negative = inhibition, actives largely listed as inhibitors; purified Giardia aldolase enzyme activity, qHTS; note: nearly all actives have a fitted effect of over 45% in size
Rabbit aldolase: rabbit FBP aldolase inhibition by Giardia aldolase hits. shares compounds with Giardia FBPA inh-1. Rabbit muscle FBPA enzyme inhibition, selectivity counter-screen. Potency, µM (doses to about 57.5 µM), for inactives: top-dose activity, negative = inhibition, actives largely listed as inhibitors. hit rate 4% among 1,500. AID 2794; note: nearly all actives have a fitted effect of over 60% in size
Target sequence (P00883 whole entry, looked up): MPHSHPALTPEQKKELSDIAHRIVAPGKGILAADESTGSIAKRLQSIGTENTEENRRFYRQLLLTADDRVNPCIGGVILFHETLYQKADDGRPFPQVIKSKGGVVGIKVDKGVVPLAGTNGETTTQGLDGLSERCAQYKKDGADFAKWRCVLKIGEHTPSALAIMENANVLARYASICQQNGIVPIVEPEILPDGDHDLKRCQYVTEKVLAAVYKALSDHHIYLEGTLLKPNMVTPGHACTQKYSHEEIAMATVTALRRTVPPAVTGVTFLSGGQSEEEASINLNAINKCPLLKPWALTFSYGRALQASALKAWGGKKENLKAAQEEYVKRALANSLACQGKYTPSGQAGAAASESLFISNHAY
GAPDH counter: counter-screen for Giardia aldolase inhibitors: GAPDH coupling enzyme | GAPDH coupling enzyme counterscreen, biochemical, qHTS | shares compounds with Giardia FBPA inh-1 | AID 2795 | hit rate 6% among 1,500 | Potency, µM (doses to about 57.5 µM), for the others: top-dose activity change, negative = inhibition, hits mostly inhibitors; note: nearly all actives have a fitted effect of over 55% in size
The depositor's hits bear a star; ! = not active in a repeat; [ ] = remark or other dose. Unless noted, calls come from the whole dose curve; as a rule, active = well fitted curve in the direction sought with a large enough effect; inconclusive = small, poorly fitted or top-dose-only effect, or another doubt; inactive = no such curve, though single readings can be large; an effect the other way counts as inactive or inconclusive. % is set by controls: 0 for no effect and ±100 for the full control effect; potency is the fitted concentration of half-maximal effect.

What do the screens show for `CC(C)(CO)N=C1NS(=O)(=O)c2cc([N+](=O)[O-])ccc21`?
Vaccinia Venus: -23%; FMDV inh: 4%; Vaccinia mCherry: inactive; Giardia FBPA inh-1: 1%

Results for COc1ccc(CCNC(=O)CSc2nnc(-c3ccco3)c(-c3ccco3)n2)cc1OC ?
Giardia FBPA inh-1: 13µM*; Giardia growth: -22%; Mammalian tox: -9%; Giardia FBPA inh-2: -27%; Rabbit aldolase: -23%; GAPDH counter: -25%

What do the screens show for `COc1ccc(CN2CCN(CCCc3ccccc3)CC2)c(OC)c1`?
Giardia FBPA inh-1: 16µM*; Giardia growth: 8%; Mammalian tox: -14%; Giardia FBPA inh-2: -1%; Rabbit aldolase: 5%; GAPDH counter: 13%

What do the screens show for `Cn1c(=O)c(-c2ccc(Cl)cc2)nc2cncnc21`?
FMDV inh: -16%; Giardia FBPA inh-1: 8%

How did CC(C)N(C(=O)[C@H]1C[C@H](CC(=O)NCCCN(C)C)C(=O)N2CCc3c([nH]c4ccc(Cl)cc34)[C@]12C)C(C)C do in these assays?
Vaccinia Venus: -5%; FMDV inh: -14%; Vaccinia mCherry: inactive

Results for COc1cc(OC)cc(-c2nnc3n2N=C(c2ccc(OC)c(OC)c2)CS3)c1 ?
Giardia FBPA inh-1: 3%

How did CCOc1cc(C(=O)NC(=S)Nc2cccnc2)cc(OCC)c1OCC do in these assays?
Vaccinia Venus: -20%; FMDV inh: -5%; Vaccinia mCherry: -2%; Giardia FBPA inh-1: 11µM*; Giardia growth: 3%[10.4 µM]; Mammalian tox: 8%; Giardia FBPA inh-2: -1%; Rabbit aldolase: 7%; GAPDH counter: 9%

Results for COC(=O)c1ccc(NC(=O)CN2CCN(CC#N)CC2)cc1 ?
Vaccinia Venus: -11%; FMDV inh: 12%; Vaccinia mCherry: -9%; Giardia FBPA inh-1: 25µM*; Giardia growth: -5%[38.3 µM]; Mammalian tox: 14%; Giardia FBPA inh-2: 1%; Rabbit aldolase: -2%; GAPDH counter: 2%

Results for COc1ccc(Br)cc1/C=N/Nc1cccc(C(=O)O)c1 ?
Vaccinia Venus: 1%; FMDV inh: 36%; Vaccinia mCherry: -24%; Giardia FBPA inh-1: 10%

What do the screens show for `CC(=O)c1cccc(-c2ccnc3c2CC(C(=O)Nc2ccc(Cl)cc2)O3)c1` (configuration not stated)?
Vaccinia Venus: -26%; FMDV inh: inconclusive; Vaccinia mCherry: -6%

Results for Cc1cc(NC(=O)CCn2c(=O)c3cccn3c3cccnc32)ccc1Br ?
Vaccinia Venus: -9%; FMDV inh: -10%; Vaccinia mCherry: -9%

What do the screens show for `O=[N+]([O-])c1cccnc1Sc1ccc(Cl)cc1`?
Vaccinia Venus: -6%; FMDV inh: -19%; Vaccinia mCherry: -22%; Giardia FBPA inh-1: 3%

What do the screens show for `Cc1ccc(N2C(=O)CC(Sc3ncn[nH]3)C2=O)cc1C` (configuration not stated)?
Vaccinia Venus: -1%; FMDV inh: -10%; Vaccinia mCherry: -11%; Giardia FBPA inh-1: 18µM*; Giardia growth: -22%; Mammalian tox: 28%; Giardia FBPA inh-2: 0%; Rabbit aldolase: -2%; GAPDH counter: 0%

Results for O=C1C(SCCO)=C(SCCO)C(=O)c2ccccc21 ?
Vaccinia Venus: inconclusive; FMDV inh: 10µM*; Vaccinia mCherry: 10µM*!; Giardia FBPA inh-1: 0.89µM*; Giardia growth: inconclusive; Mammalian tox: 11µM*; Giardia FBPA inh-2: 6.3µM*; Rabbit aldolase: inconclusive; GAPDH counter: 4µM*

Results for Cc1ccccc1C(N)c1ccncc1 (configuration not stated) ?
FMDV inh: -9%; Giardia FBPA inh-1: 14µM*; Giardia growth: -9%; Mammalian tox: 26%; Giardia FBPA inh-2: 5%; Rabbit aldolase: 13%; GAPDH counter: -2%

Results for O=C(c1ccco1)N1CCN(Cc2cccc3ccccc23)CC1 ?
Vaccinia Venus: 10%; FMDV inh: -8%; Vaccinia mCherry: -14%; Giardia FBPA inh-1: 16µM*; Giardia growth: inconclusive; Mammalian tox: -3%; Giardia FBPA inh-2: 4%; Rabbit aldolase: 7%; GAPDH counter: 8%

How did CCCCC/C=C\C/C=C\C/C=C\C=C\C1CCCC(=O)O1 (configuration not stated) do in these assays?
Giardia FBPA inh-1: 1%

How did Cc1cccc(N=Nc2ccc(O)c3ncccc23)c1 do in these assays?
Vaccinia Venus: inconclusive; FMDV inh: 6%; Vaccinia mCherry: 14µM*; Giardia FBPA inh-2: -20%; Rabbit aldolase: -18%; GAPDH counter: -13%

How did CC1CCCCN1S(=O)(=O)c1ccc(C(=O)Nc2nnc(-c3ccncc3)o2)cc1 (configuration not stated) do in these assays?
Vaccinia Venus: -18%; FMDV inh: -19%; Vaccinia mCherry: -19%; Giardia FBPA inh-1: 5µM*; Giardia growth: inconclusive; Mammalian tox: inconclusive; Giardia FBPA inh-2: 4%; Rabbit aldolase: 13%; GAPDH counter: 8%

What do the screens show for `CN(C)c1ccc(N=Nc2ccccc2)cc1`?
Vaccinia Venus: -4%; Vaccinia mCherry: 31%

What do the screens show for `COc1ccccc1CNc1nc(-c2cccc(NS(C)(=O)=O)c2)nc2ccccc12`?
FMDV inh: -9%; Giardia FBPA inh-1: -7%

How did O=C(CCN1CCc2ccccc2C1)Nc1ccccc1 do in these assays?
FMDV inh: 20%; Giardia FBPA inh-1: 16µM*; Giardia growth: 26%; Mammalian tox: 13%; Giardia FBPA inh-2: -1%; Rabbit aldolase: -3%; GAPDH counter: 7%

What do the screens show for `COc1ccc(C)cc1-n1[nH]nnc1=S`?
Vaccinia Venus: -9%; FMDV inh: 2%; Vaccinia mCherry: inactive; Giardia FBPA inh-1: 14µM*; Giardia growth: -47%; Mammalian tox: 16%; Giardia FBPA inh-2: 3%; Rabbit aldolase: 7%; GAPDH counter: 13%

How did Cc1[nH][nH]c(=O)c1C(c1ccc(-c2ccc(F)cc2)o1)c1c(C)[nH][nH]c1=O do in these assays?
Vaccinia Venus: -2%; FMDV inh: -28%; Vaccinia mCherry: -7%; Giardia FBPA inh-1: inconclusive

What do the screens show for `CCOC(=O)C1CCCN(c2ncnc3c2cnn3-c2cccc(C)c2)C1` (configuration not stated)?
FMDV inh: inconclusive; Giardia FBPA inh-1: -1%

Assay outcomes (PubChem BioAssay)
